The results in this text go back to PubChem BioAssay.

The structures appear in SMILES notation.

The target in one assay is Dickkopf-related protein 1 (Homo sapiens) (UniProt O94907). The assay is described as follows: small molecules binding DKK1 protein – biochemical, small-molecule microarray, 635 nm fluorescence scan, primary screen (AID 1106).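 Note: score merges emission near 667 nm with signal to noise over three replicate slides.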 The note with it: higher = more signal.
Chain of Dickkopf-related protein 1 (Homo sapiens) (O94907 whole entry, looked up): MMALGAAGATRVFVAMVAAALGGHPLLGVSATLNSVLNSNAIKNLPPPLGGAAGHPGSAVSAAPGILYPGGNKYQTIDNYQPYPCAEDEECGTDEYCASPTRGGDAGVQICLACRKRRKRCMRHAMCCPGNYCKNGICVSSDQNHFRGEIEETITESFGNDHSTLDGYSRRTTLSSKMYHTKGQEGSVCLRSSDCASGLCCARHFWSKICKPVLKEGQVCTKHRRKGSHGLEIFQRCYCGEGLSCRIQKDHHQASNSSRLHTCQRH
`CCOC(=O)[C@H](CC(C)C)NC(=O)CCC1CC(OC(=O)NCCc2ccc(F)cc2)CC2(CCCC(COC(=O)NCCOC)O2)O1` (stereo partly drawn): the composite z-score came to 0.96.

In turn, `CCN1C(=O)[C@H]2[C@H]3[C@H](O)[C@H](O)CC(=NOC(C)CN4CCCc5nc(C)c(C)cc54)[C@@H]3CC[C@H]2C1=O` (stereo partly drawn) registered a composite z-score of 0.713.

`CC(C)=CCCC(C)=CCON=C1[C@H]2CCn3c(=O)n(-c4ccccc4)c(=O)n3[C@H]2[C@H](O)[C@@H]2O[C@H]12` showed a composite z-score of 0.912.

For `O=C1C=C[C@@H](O)[C@@H]2[C@@H]3C(=O)N(Cc4ccccc4)C(=O)[C@@H]3CC[C@@H]12`, the composite z-score is 0.232.

Turning to `CCCCOC(OCCCC)C(O)CSc1ccc2ccccc2c1` (stereo not drawn), the composite z-score turned out to be 0.486.

Regarding `CC[C@@H](c1ccccc1)n1c(=O)n2n(c1=O)[C@H]1[C@H](O)[C@@H]3O[C@@H]3C(=NOCc3ccccc3)[C@H]1CC2`, the composite z-score turned out to be 0.235.

`CC(CCN1CCCc2nc(C)c(C)cc21)=NOC[C@@H](C)[C@H](OCc1ccccc1)C(C)C` gave a composite z-score of -0.265.

In the next assay the test system is Inhibin beta A chain (activin A). The assay is described as follows: small molecules binding activin A – biochemical, small-molecule microarray, 635 nm fluorescence scan, primary screen (AID 1107).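 Note: mouse activin A protein probed at 4.33 µg/mL on printed slides; score merges bound-protein fluorescence near 667 nm with spot signal-to-noise.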 The following applies: INHBA, higher = more signal.
In turn, `CC(C)CN1CCc2nc(-c3ccccc3)c3c(c2C1)CO[C@@H](C)C3` came in with a composite z-score of 0.0576.

Compound `COCC#Cc1ccc([C@@H]2N[C@H](C(=O)O)CC[C@H]2C)cc1` yielded a composite z-score of 0.784.

`C[C@@H](c1ccccc1)N1C(=O)[C@H]2[C@H]3[C@H](O)[C@H](O)CC(=NOC[C@@H](O)COCc4ccco4)[C@H]3CC[C@H]2C1=O` had a composite z-score of 0.574.

`CCOC(=O)[C@H](CC(C)C)NC(=O)CCC1CC(OC(=O)NCc2ccc3c(c2)OCO3)CC2(CCCC(COC(=O)NCCc3ccc(Cl)cc3)O2)O1` (stereo partly drawn) came in with a composite z-score of 0.101.

In turn, `C#CCCCON=C1C[C@@H](O)[C@@H](O)[C@@H]2[C@@H]3C(=O)N(C4CCCCC4)C(=O)[C@@H]3CC[C@@H]12` yielded a composite z-score of 0.265.

Compound `CC(C)=CCCC(C)=CCON=C1C[C@@H](O)[C@@H](O)[C@@H]2[C@@H]3C(=O)N(c4cccc(Oc5ccccc5)c4)C(=O)[C@@H]3CC[C@H]12` had a composite z-score of 0.657.

In turn, `COc1ccc(O[C@H]2C=C[C@@H](C#Cc3ccccc3)O[C@@H]2CO)cc1` returned a composite z-score of 1.08.

For `CCCNC(=O)OC[C@H]1O[C@H](CCON=C[C@@H](NS(=O)(=O)c2ccc(C)cc2)[C@H](C)C=CCC(=O)OC)C=C[C@@H]1Oc1ccc(OC)cc1`, the composite z-score was 0.32.

`COC(=O)[C@H](C)NC(=O)CCC1CC(OC(=O)NCc2cccc3ccccc23)CC2(CCCC(COC(=O)NCCCN3CCCC3=O)O2)O1` (stereo partly drawn) showed a composite z-score of -0.503.

In turn, `COC(=O)[C@H](C)NC(=O)CCC1CC(OC(=O)NCCc2ccc(F)cc2)CC2(CCCC(COC(=O)NCC3CCCCC3)O2)O1` (stereo partly drawn) had a composite z-score of 0.0532.

As for `COC(=O)[C@H](C)NC(=O)CCC1CC(OC(=O)NCc2ccc3c(c2)OCO3)CC2(CCCC(COC(=O)NCCc3ccc(Cl)cc3)O2)O1` (stereo partly drawn), the composite z-score amounted to 0.219.

Turning to `COc1ccc(COC(=O)NN=C2C[C@@H](O)[C@@H](O)[C@@H]3[C@@H]4C(=O)N([C@@H](C)c5ccccc5)C(=O)[C@@H]4CC[C@@H]23)cc1`, the composite z-score was found to be 0.878.

`COc1ccc(O[C@H]2C=C[C@@H](c3ccccc3)O[C@@H]2COC(=O)CCC(C)=NOC[C@@H](O)COCc2ccco2)cc1` displayed a composite z-score of -0.0879.

Regarding `CCN1C(=O)[C@H]2[C@H]3[C@H](O)[C@H](O)CC(=NOCC(C)C)[C@H]3CC[C@H]2C1=O`, the composite z-score turned out to be 0.122.

With `CC(=O)OC[C@H]1O[C@H](C#CCC2CCCCC2)C=C[C@@H]1OC(C)=O`, the composite z-score is -0.222.

In turn, `CCN1C(=O)[C@H]2[C@H]3[C@H](O)[C@H](O)CC(=NOC[C@@H](O)[C@H]4O[C@@H]5OC(C)(C)O[C@@H]5[C@H]4O)[C@@H]3CC[C@H]2C1=O` came in with a composite z-score of 0.46.

The compound `C[C@@H]1CC[C@@H](C(=O)O)N[C@H]1c1cccc(N2CCOCC2)c1` displayed a composite z-score of 0.0223.

For the compound `CCOC(=O)NN=C1C[C@@H](O)[C@@H](O)[C@@H]2[C@@H]3C(=O)N(c4ccc(F)cc4F)C(=O)[C@@H]3CC[C@H]12`, the composite z-score turned out to be 0.0584.

For the compound `CCC1=NOC(CCC2CC(OC(=O)NCc3cccc4c3OCO4)CC3(CCCC(COC(=O)NCCc4ccc(Cl)cc4)O3)O2)C1` (stereo not drawn), the composite z-score amounted to 0.0081.

As for `CCOC(=O)CCN1C(=O)[C@H]2[C@H]3[C@H](O)[C@H](O)CC(=NO[C@@H]4O[C@H](CO)[C@@H](O)[C@H](O)[C@H]4O)[C@@H]3CC[C@H]2C1=O`, the composite z-score was 0.898.

For `CCOC(=O)[C@H](CC(C)C)NC(=O)CCC1CC(OC(=O)NCc2ccc3c(c2)OCO3)CC2(CCCC(COC(=O)NCc3ccccc3)O2)O1` (stereo partly drawn), the composite z-score was -0.0973.

In turn, `CC(C)C(=O)N[C@H]1CCCN1C(=O)C=Cc1ccccc1` yielded a composite z-score of 0.0551.

Turning to `COC(=O)[C@H](C)NC(=O)CCC1CC(OC(=O)NCc2cccc3ccccc23)CC2(CCCC(COC(=O)NCc3ccccc3)O2)O1` (stereo partly drawn), the composite z-score was -0.0949.

For the compound `CCOC(=O)[C@H](CC(C)C)NC(=O)CCC1CC(OC(=O)NCCc2ccc(F)cc2)CC2(CCCC(COC(=O)NCc3cccc4ccccc34)O2)O1` (stereo partly drawn), the composite z-score is -0.583.

The compound `COC(=O)CC=C[C@@H](C)[C@@H](C=NOC(C)CN1CCCCc2nc(C)c(C)cc21)OC` (stereo partly drawn) had a composite z-score of 1.19.

The compound `CCN1C(=O)[C@H]2[C@H]3[C@H](O)[C@H](O)CC(=NOC[C@@H](O)COCc4ccco4)[C@H]3CC[C@H]2C1=O` gave a composite z-score of 1.45.

As for `COCCNC(=O)OCC1CCCC2(CC(OC(=O)NCc3cccc4ccccc34)CC(CCC(=O)N[C@@H](C)C(=O)OC)O2)O1` (stereo partly drawn), the composite z-score is -0.0341.

In turn, `CC(=O)OC[C@H]1O[C@@H](ON=C(C)CCN2CCCCc3nc(C)c(C)cc32)[C@H](OC(C)=O)[C@@H](OC(C)=O)[C@@H]1OC(C)=O` showed a composite z-score of 0.328.

The compound `O=C1C=C[C@@H](O)[C@@H]2[C@@H]3C(=O)N(c4cccc(Oc5ccccc5)c4)C(=O)[C@@H]3CC[C@@H]12` displayed a composite z-score of -0.0914.

With `CCOC(=O)[C@H](CC(C)C)NC(=O)CCC1CC(OC(=O)NCCc2ccc(F)cc2)CC2(CCCC(COC(=O)NCCOC)O2)O1` (stereo partly drawn), the composite z-score was -0.0586.

`CCN1C(=O)[C@H]2[C@H]3[C@H](O)[C@H](O)CC(=NOC(C)CN4CCCc5nc(C)c(C)cc54)[C@@H]3CC[C@H]2C1=O` (stereo partly drawn) had a composite z-score of 0.907.

Take `CC(C)=CCCC(C)=CCON=C1[C@H]2CCn3c(=O)n(-c4ccccc4)c(=O)n3[C@H]2[C@H](O)[C@@H]2O[C@H]12`: the composite z-score amounted to 0.722.

The compound `O=C1C=C[C@@H](O)[C@@H]2[C@@H]3C(=O)N(Cc4ccccc4)C(=O)[C@@H]3CC[C@@H]12` showed a composite z-score of 0.181.

In turn, `CCCCOC(OCCCC)C(O)CSc1ccc2ccccc2c1` (stereo not drawn) came in with a composite z-score of 0.251.

In turn, `CC[C@@H](c1ccccc1)n1c(=O)n2n(c1=O)[C@H]1[C@H](O)[C@@H]3O[C@@H]3C(=NOCc3ccccc3)[C@H]1CC2` registered a composite z-score of 0.517.

Take `CC(CCN1CCCc2nc(C)c(C)cc21)=NOC[C@@H](C)[C@H](OCc1ccccc1)C(C)C`: the composite z-score is 0.356.
